Bioassay records: PubChem, National Center for Advancing Translational Sciences (NCATS)
GALK inhibitor = qHTS Assay for Inhibitors of Human Galactokinase (GALK); P51570; Purified GALK, Kinase-Glo residual ATP luminescence; Potency, µM (highest dose often 57.5 µM), actives largely listed as inhibitors; actives 0.007% (n = 270,000); AID 1868, 2009
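Quantitative HTS: GALK 5 nM, ATP 35 uM, galactose 100 uM, 1 h room temperature, then luciferase-based ATP detection.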
LDHA block = qHTS assay for inhibitors of human lactate dehydrogenase. L-lactate dehydrogenase A chain (Homo sapiens), P00338. purified LDHA, NADH/diaphorase-resazurin fluorescence; active compounds read low. activity change, % (values are at about 110 or 230 µM). actives 0.15% (n = 480,000); in the data active means activity change below about -30%; inconclusive means mostly about -25% to -30%
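Human LDH5 at 2 nM final in Tris HCl pH 7.4 with 0.06 mM NADH and 0.2 mM pyruvate, reacted 5 minutes at room temperature. Remaining NADH coupled via diaphorase/resazurin; resorufin fluorescence read at 0 and 20 minutes, normalized to enzyme-free and DMSO wells.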
rTrxR1 inhibitor = qHTS Assay for Inhibitors of Mammalian Selenoprotein Thioredoxin Reductase 1 (TrxR1): qHTS | recombinant rTrxR1, NADPH fluorescence consumption, selenite substrate | Potency, µM (doses to about 114 µM), hits mostly inhibitors | actives 1% (n = 390,000) | AID 588453, 2011; further: nearly all actives have a fitted effect of over 65% in size
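Rat TrxR1 (90 nM in the dispensed reagent) was pre-reduced with 400 uM NADPH for 5 min at room temperature, then incubated with compound for 15 min. After 400 uM selenite was added, NADPH fluorescence (Ex 340/Em 450 nm) was followed for 8 min.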
Integrin act MD = qHTS for Activators of Integrin-Mediated Alleviation for Muscular Dystrophy. alpha7betagal myoblasts, beta-gal FDG fluorescence, 48 h. Potency, µM (highest dose often 38.3 µM), usual class: activators. actives 0.064% (n = 350,000). AID 624291, 2012; further: nearly all actives have a fitted effect of over 60% in size
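Alpha7betagal+/- myoblasts (passage 13) were plated 16-24 hr, then exposed to compounds (1:260 dilution of DMSO stock) for 48 hours at 37C. After MPER lysis, β-galactosidase reporter activity was read as FDG fluorescence (ex 480/em 540) after 30 minutes.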
PI4K2A inh = qHTS for small molecular inhibitors of PI4K2A. AID 1346378, 2018. activity change, negative = inhibition, % at 76.9 µM. actives 0.13% (n = 420,000). Phosphatidylinositol 4-kinase type 2-alpha (Homo sapiens), Q9BTU6. purified PI4K2A, ADP-Glo luminescence, 1 h; active compounds read low; in the data active means activity change below about -50%; inconclusive means mostly about -30% to -49%
Target sequence (Q9BTU6 whole entry, looked up): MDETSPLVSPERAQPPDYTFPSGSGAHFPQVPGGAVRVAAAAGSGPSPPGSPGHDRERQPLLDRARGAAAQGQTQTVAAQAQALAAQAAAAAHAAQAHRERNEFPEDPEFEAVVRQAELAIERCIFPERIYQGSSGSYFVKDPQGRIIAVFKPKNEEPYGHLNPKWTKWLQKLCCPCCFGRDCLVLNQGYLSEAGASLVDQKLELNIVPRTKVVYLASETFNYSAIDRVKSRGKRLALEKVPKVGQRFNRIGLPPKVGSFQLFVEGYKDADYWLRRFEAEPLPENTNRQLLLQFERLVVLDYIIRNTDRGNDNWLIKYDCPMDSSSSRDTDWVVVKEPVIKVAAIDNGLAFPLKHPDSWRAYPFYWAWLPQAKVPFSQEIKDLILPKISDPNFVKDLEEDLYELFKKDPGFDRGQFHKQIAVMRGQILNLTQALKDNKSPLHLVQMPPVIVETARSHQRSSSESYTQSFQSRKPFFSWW
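PI4K2A activity was measured by ADP-Glo luminescence: enzyme (4 ug/mL stock) and phosphatidylinositol (1.2 mM stock) in Tris pH 7.5/MgCl2/EGTA/Triton X-100 buffer were reacted with ATP (300 microM stock) for one hour at ambient temperature.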
TrxR1 substrate = qHTS Assay for Substrates of Mammalian Selenoprotein Thioredoxin Reductase 1 (TrxR1): qHTS; actives 0.01% (n = 390,000); purified TrxR1 substrate turnover, NADPH consumption readout; Thioredoxin reductase 1, cytoplasmic (Rattus norvegicus), O89049; Potency, µM (top dose mostly 114 µM); further: nearly all actives have a fitted effect of over 50% in size
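Rat TrxR1, dispensed at 90 nM, was prereduced with 400 uM NADPH (final) for 5 min at ~22 deg C, then incubated with compound 15 min before 400 uM selenite. A first-read NADPH fluorescence drop versus no-compound background flagged substrates.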
Hits are given with their value; i = inactive; ? = inconclusive; nt = not tested or not shown; [ ] = remark or other dose. An excerpt weighted towards active compounds, which were near 1.1% of everything screened. Unless noted, the call rests on the fitted dose curve; in most records, active means well fitted curve in the direction sought with a large enough effect; inconclusive means small, poorly fitted or top-dose-only effect, or another doubt; inactive means no such curve, though single readings can be large; an effect the other way counts as inactive or inconclusive.

SMILES	GALK inhibitor	LDHA block	rTrxR1 inhibitor	Integrin act MD	PI4K2A inh	TrxR1 substrate
O=C1NC(=S)NC(=O)C1=Cc1cccn1-c1ccc(O)cc1	i	i	20µM	i	?	i
CCOC(=O)C1CCN(/C=C2/C(=O)NC(=S)N(c3ccccc3F)C2=O)CC1	i	i	i	i	i	i
COc1ccc(C(=O)N2CCC3(CC2)OCCO3)cc1	i	i	i	i	i	i
Cc1ccc(Cn2nc(C)c(C(=O)NCc3cc(Cl)c4c(c3)OCCCO4)c2C)cc1	nt	i	nt	nt	nt	nt
O=C1NC(=O)C(=Cc2ccc(Oc3ccc([N+](=O)[O-])cc3)cc2)C(=O)N1	i	-33	?	i	i	i
CN1C(=O)C(=Cc2ccc(N3CCOCC3)c([N+](=O)[O-])c2)C(=O)N(C)C1=O	i	nt	nt	nt	nt	nt
Cc1ccc(C2SCC(=O)Nc3n[nH]c(C)c32)cc1 (configuration not stated)	nt	i	nt	nt	nt	nt
COc1ccc(/C=C/C=C2C(=O)NC(=S)NC2=O)cc1	nt	i	7.1µM	i	i	i
CCOc1ccc(N2C(=O)NC(=O)/C(=C\c3cc(OC)c(OC)cc3[N+](=O)[O-])C2=O)cc1	i	i	11.2µM	i	i	i
O=C(Nc1ccccc1)c1cc([N+](=O)[O-])ccc1N1CCNCC1	i	i	?	i	i	i
CCCC[N+]12CCC(CC1)C(=C(c1ccccc1)c1ccccc1)C2	i	-106	i	i	i	i
COc1cc(CNC2CN3CCC2CC3)cc(Cl)c1OCc1ccccc1 (configuration not stated)	nt	i	nt	nt	nt	nt
CCOc1cccc(N2C(=O)/C(=C/c3ccco3)C(=O)NC2=S)c1	i	i	?	i	i	i
CCOC(=O)C1=C(N)OC(c2ccccc2)=C(C(=O)OCC)C12C(=O)Nc1ccc(Br)cc12 (configuration not stated)	nt	i	nt	nt	nt	nt
C/C(=N/NC(N)=S)c1ccc(Cl)cc1	nt	i	nt	nt	nt	nt
O=C1NC(=O)C(=Cc2ccc(N3CCN(C(=O)c4ccccc4)CC3)c([N+](=O)[O-])c2)C(=O)N1	i	i	10µM	i	i	i
COc1cccc(N2C(=O)/C(=C/c3ccc(C)o3)C(=O)NC2=S)c1	nt	i	25µM	i	i	i
Cn1cc(C(=O)OCC(=O)NC2CC2)c2ccccc21	nt	i	nt	nt	nt	nt
Cc1cc(OS(C)(=O)=O)c2c3c(c(=O)oc2c1)CCCC3	nt	i	nt	nt	nt	nt
Cc1ccc(/C=C2\C(=O)NC(=S)N(c3ccc(F)cc3)C2=O)s1	i	i	10µM	i	i	i
COC(=O)c1ccc(C2SCC(=O)Nc3n[nH]c(C)c32)cc1 (configuration not stated)	nt	i	nt	nt	nt	nt
O=C(COC(=O)C(O)(c1ccccc1)c1ccccc1)c1c[nH]c2ccccc12	nt	i	nt	nt	nt	nt
Cc1o[nH]c(=O)c1CC(N)C(=O)O (configuration not stated)	nt	nt	i	nt	i	i
COc1cccc(N2C(=O)NC(=O)/C(=C/c3ccc([N+](=O)[O-])s3)C2=O)c1	i	i	?	i	i	i
C=CCN1CC[C@]23c4c5ccc(O)c4OC2[C@H](O)CC[C@@]3(O)[C@H]1C5 (some centres not stated)	nt	i	i	nt	i	i
SMILES	GALK inhibitor	LDHA block	rTrxR1 inhibitor	Integrin act MD	PI4K2A inh	TrxR1 substrate
CC1=CC2OC3CC4OC(=O)C=CC=CC(C(C)O)OCC(O)C(C)CC(=O)OCC2(CC1O)C4(C)C31CO1 (configuration not stated)	nt	i	45µM	?	i	i
O=C1NC(=O)N(c2ccccc2)C(=O)/C1=C\c1ccccc1[N+](=O)[O-]	i	-34.8	?	i	i	i
NC(Cc1cc(O)c(O)cc1O)C(=O)O (configuration not stated)	nt	i	11µM	nt	-80	i
COc1ccc(C2=NCC(=O)N(CC(=O)Nc3ccc(F)cc3F)c3sc4c(c32)CCC4)cc1	nt	i	nt	nt	nt	nt
O=C1NC(=O)N(c2ccccc2)C(=O)/C1=C/c1coc2ccc(O)cc2c1=O	i	i	22.4µM	i	?	i
Cc1ccc(NC(=O)COC(=O)/C=C/c2ccco2)cc1S(=O)(=O)N(C)C	i	i	39.8µM	i	i	i
CN1C(=O)/C(=C/c2cccn2-c2ccc3ccccc3c2)C(=O)NC1=S	i	i	?	i	-61	i
CN1C(=O)C(=Cc2ccccc2OS(=O)(=O)c2ccccc2)C(=O)N(C)C1=O	i	i	28.2µM	i	i	i
Cc1ccc(/C=C2\C(=O)NC(=O)N(CC3CCCO3)C2=O)s1 (configuration not stated)	i	i	39.8µM	i	i	i
Cc1cccc(OCCn2cccc2/C=C2/C(=O)NC(=O)N(Cc3ccco3)C2=O)c1	i	i	35.5µM	i	i	i
Cc1ccc(NC(=O)c2cn(C)c3ccccc23)c2cccnc12	nt	i	nt	nt	nt	nt
CCc1ccc(N2C(=O)NC(=O)/C(=C/c3cccn3CCOc3ccc(C)cc3)C2=O)cc1	i	i	i	i	i	i
O=C(CNC12CC3CC(CC(C3)C1)C2)c1ccc(Cl)cc1	nt	-80.8	nt	nt	nt	nt
CN1C(=O)C(=Cc2ccc(OCC(=O)Nc3ccccc3)cc2)C(=O)N(C)C1=O	i	i	?	i	i	i
CCOP1(=O)C=C(Sc2ccc([N+](=O)[O-])cc2[N+](=O)[O-])C(C)(C)O1 (configuration not stated)	nt	i	14µM	i	i	i
COc1ccccc1-n1c(O)c(/C=N/NC(=S)Nc2ccccc2)c(=O)[nH]c1=S	i	i	10µM	i	i	i
O=C1NC(=O)N(CCC2=CCCCC2)C(=O)/C1=C\c1cccs1	i	i	7.1µM	i	i	i
Cc1cc(C)cc(OCCOc2cccc(C=C3C(=O)NC(=O)NC3=O)c2)c1	i	i	11.2µM	i	i	i
O=C1NC(=S)N(c2ccccc2)C(=O)/C1=C/c1ccco1	i	i	20µM	i	?	i
CCCCc1ccc2[nH]c(C)c(CCN)c2c1	nt	i	nt	nt	nt	nt
C=C(Cl)CN1CCC(N2CCCCC2)CC1	nt	i	nt	nt	nt	nt
Cc1cc(C)cc(N2C(=O)NC(=O)/C(=C\c3cccn3-c3ccccc3)C2=O)c1	i	i	i	i	i	i
